The text below walks through data of PubChem BioAssay (Tox21).

“And” between values parts separate entries of the source, which are not always exact repeats. Equal entries are not always repeated. Results filed as inconclusive are left out. The source holds several records for some structures; these can differ, active in one and inactive in another. The source made the active and inactive calls. Unless noted, calls follow the shape of the dose curve; as a rule, active = well fitted curve in the direction sought with a large enough effect in the repeat runs; inconclusive = weak or mixed curves; inactive = no such curve, though single readings can be large; an effect the other way counts as inactive or inconclusive.

Assay [1] can be described thus: qHTS assay to identify small molecule antagonists of the estrogen receptor alpha (ER-alpha) signaling pathway using the BG1 cell line in the presence of 0.1 nM 17-beta-estradiol - cell viability counter screen (AID 1259241). Also: nearly all actives have a fitted effect of over 40% in size. Also: potency is read from the fitted curve at half-maximal effect. As to activity change, negative = cytotoxicity: % is scaled to controls: 0 for no effect and ±100 for the full control effect. The procedure, abridged:
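VM7Luc4E2, 4,000 cells/well, phenol red-free medium + 10% charcoal-stripped FBS; 24 hr plating; cpd + 0.1 nM E2 final, 22 hr 37C/5% CO2; CellTiter-Fluor 30 min, fluorescence.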
For orientation: qHTS replaces the single test concentration by a dilution series.

Assay [2] is described as follows: qHTS assay to identify small molecule antagonists of the androgen receptor (AR) signaling pathway using the MDA cell line in the presence of 0.5 nM R1881 - cell viability counter screen (AID 1259242). Also: nearly all actives have a fitted effect of over 45% in size. Also: potency is read from the fitted curve at half-maximal effect. In outline:
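Fluorescence from CellTiter-Fluor, which reports protease activity of live cells, was read 30 min after reagent addition to MDA-kb2 cells that had been incubated 16 hr with compound and 0.5 nM R1881.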

The target of assay [3] is Androgen receptor (Homo sapiens) (UniProt P10275). The assay can be described thus: qHTS assay to identify small molecule antagonists of the androgen receptor (AR) signaling pathway using the MDA cell line in the presence of 0.5 nM R1881 (AID 1259243). Also: nearly all actives have a fitted effect of over 50% in size. Also: potency is read from the fitted curve at half-maximal effect. In outline: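 Inhibition of R1881 (0.5 nM final) induced reporter signal was measured in human MDA-kb2 cells; note the MMTV promoter also responds to GR. Exposure lasted 16 hr at 37C.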
Sequence of Androgen receptor (Homo sapiens) (P10275 whole entry, looked up): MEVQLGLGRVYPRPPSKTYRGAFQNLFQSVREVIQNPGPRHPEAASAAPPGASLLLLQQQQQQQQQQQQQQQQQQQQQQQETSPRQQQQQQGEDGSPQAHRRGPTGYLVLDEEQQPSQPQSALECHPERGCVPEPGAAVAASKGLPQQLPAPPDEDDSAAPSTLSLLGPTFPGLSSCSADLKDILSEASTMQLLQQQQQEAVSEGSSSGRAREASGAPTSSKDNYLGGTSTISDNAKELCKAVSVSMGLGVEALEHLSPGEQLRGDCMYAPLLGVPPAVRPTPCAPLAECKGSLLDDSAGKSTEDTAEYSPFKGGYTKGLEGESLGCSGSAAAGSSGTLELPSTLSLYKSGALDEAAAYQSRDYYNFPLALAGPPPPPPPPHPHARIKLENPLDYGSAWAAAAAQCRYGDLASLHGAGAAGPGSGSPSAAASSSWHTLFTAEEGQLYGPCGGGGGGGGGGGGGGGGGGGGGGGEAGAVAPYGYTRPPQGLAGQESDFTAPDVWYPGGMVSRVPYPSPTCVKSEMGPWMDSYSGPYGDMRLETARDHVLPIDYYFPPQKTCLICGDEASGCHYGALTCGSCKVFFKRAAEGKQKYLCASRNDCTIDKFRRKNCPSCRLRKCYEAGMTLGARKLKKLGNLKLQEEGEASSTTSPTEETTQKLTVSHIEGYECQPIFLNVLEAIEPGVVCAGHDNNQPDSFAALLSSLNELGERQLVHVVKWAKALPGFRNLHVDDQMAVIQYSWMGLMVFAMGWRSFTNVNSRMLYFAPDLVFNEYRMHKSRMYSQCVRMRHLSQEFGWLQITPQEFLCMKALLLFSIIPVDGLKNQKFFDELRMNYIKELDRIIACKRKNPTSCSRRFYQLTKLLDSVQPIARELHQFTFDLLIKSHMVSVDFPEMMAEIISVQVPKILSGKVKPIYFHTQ

The target of assay [4] is Estrogen receptor (Homo sapiens) (UniProt P03372). As to the kind of experiment: qHTS assay to identify small molecule antagonists of the estrogen receptor alpha (ER-alpha) signaling pathway using the BG1 cell line in the presence of 0.1 nM 17-beta-estradiol (AID 1259244). Also: nearly all actives have a fitted effect of over 50% in size. Also: potency is read from the fitted curve at half-maximal effect. As to activity change, negative = inhibition: % is scaled to controls: 0 for no effect and ±100 for the full control effect. In outline: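 Quantitative high-throughput screen in VM7Luc4E2 cells: compound plus 0.1 nM E2 (final), 22 h, 37C, 5% CO2; ONE-Glo added, 30 min room temperature, luminescence measured.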
Sequence of Estrogen receptor (Homo sapiens) (P03372 whole entry, looked up): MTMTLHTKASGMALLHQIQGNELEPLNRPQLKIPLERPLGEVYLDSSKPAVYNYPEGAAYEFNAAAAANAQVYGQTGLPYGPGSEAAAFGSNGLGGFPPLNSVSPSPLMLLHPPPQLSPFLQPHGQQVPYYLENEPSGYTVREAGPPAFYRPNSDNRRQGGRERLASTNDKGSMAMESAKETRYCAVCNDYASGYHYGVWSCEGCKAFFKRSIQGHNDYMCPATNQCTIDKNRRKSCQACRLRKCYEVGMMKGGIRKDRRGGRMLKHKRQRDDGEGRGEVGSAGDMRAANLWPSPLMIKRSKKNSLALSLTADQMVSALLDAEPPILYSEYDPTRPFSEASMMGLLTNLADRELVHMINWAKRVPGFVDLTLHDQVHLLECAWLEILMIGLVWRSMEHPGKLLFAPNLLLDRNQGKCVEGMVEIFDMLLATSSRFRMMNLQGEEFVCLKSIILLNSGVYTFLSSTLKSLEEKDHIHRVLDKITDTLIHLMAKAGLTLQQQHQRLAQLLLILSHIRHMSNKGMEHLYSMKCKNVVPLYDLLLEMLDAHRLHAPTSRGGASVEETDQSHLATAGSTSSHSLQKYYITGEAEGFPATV

Assay [5] in a line: qHTS assay to identify small molecule phospholipidosis (PLD) inducers (AID 1259344; active = well fitted curve in the direction sought with a large enough effect; an effect the other way counts as inactive or inconclusive; also: % is scaled to controls: 0 for no effect and ±100 for the full control effect). In outline: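 Quantitative HTS in HepG2: compound plus LipidTOX Red dye for 24 h, paraformaldehyde fixation with Hoechst 33342, widefield high-content imaging; amiodarone as positive and DMSO as negative control.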
The nature of assay [6]: qHTS assay to identify small molecule HDAC inhibitors (AID 1259364). Also: nearly all actives have a fitted effect of over 45% in size. Also: potency is read from the fitted curve at half-maximal effect. The procedure, abridged:
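Endogenous HDAC class I/II activity was measured in wild-type HCT-116 cells by HDAC-Glo luminescence after 2 h compound treatment.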

The nature of assay [7]: qHTS assay to identify small molecule HDAC inhibitors - cell viability counter screen (AID 1259365). Also: series mostly up to about 92 µM; % is scaled to controls: 0 for no effect and ±100 for the full control effect; nearly all actives have a fitted effect of over 50% in size. The procedure, abridged:
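Luminescence from CellTiter-Glo, developed 30min at room temperature, reports viability of wild-type HCT-116 cells treated 2hr with compounds at 37 C and 5% CO2 after overnight plating.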

A short description of assay [8]: qHTS assay to identify small molecule agonists of the sonic hedgehog signaling (Shh) pathway - cell viability counter screen (AID 1259366). Also: nearly all actives have a fitted effect of over 50% in size. Also: potency is read from the fitted curve at half-maximal effect. In outline: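 Cytotoxicity counter screen run in the same wells as the Shh reporter assay. NIH/3T3 cells carrying a Gli1 response element–driven luciferase were treated with DMSO-dissolved compounds for 24hr, and live-cell protease activity was measured with CellTiter-Fluor.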

Assay [9] is described as follows: qHTS assay to identify small molecule antagonists of the sonic hedgehog signaling (Shh) pathway - cell viability counter screen (AID 1259367). Also: nearly all actives have a fitted effect of over 55% in size. Also: potency is read from the fitted curve at half-maximal effect. The procedure, abridged:
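Seed 3T3 Gli1-Luc cells at 2,000 per well; incubate 4 hr; add compound in DMSO, then conditioned medium; incubate at 37C with 5% CO2; add CellTiter-Fluor after 23 hr; read fluorescence 1 hr later.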

A short description of assay [10]: qHTS assay to identify small molecule agonists of the sonic hedgehog signaling (Shh) pathway (AID 1259368; calls by dose curve;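 also: NIH/3T3-derived 3T3Gli1-Luc cells carrying a stable Gli1-driven firefly luciferase reporter; series mostly up to about 92 µM; % is scaled to controls: 0 for no effect and ±100 for the full control effect; nearly all actives have a fitted effect of over 15% in size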). The procedure, abridged:
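Luminescent signal was taken as a measure of Gli1-controlled luciferase expression in stably transfected NIH/3T3-derived cells that had been treated for 24 hr with compounds delivered in DMSO.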

Assay [11] in a line: qHTS assay to identify small molecule antagonists of the sonic hedgehog signaling (Shh) pathway (AID 1259369; calls by dose curve; also: nearly all actives have a fitted effect of over 45% in size; also: potency is read from the fitted curve at half-maximal effect). In outline:
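Screening used 3T3Gli1-Luc cells at 2,000 per well, compounds delivered in DMSO, and conditioned medium as agonist stimulus; plates incubated 24hr at 37 C and 5% CO2 before a 30min luciferase step.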

Assay [12] in a line: qHTS assay to identify small molecule agonists of the androgen receptor (AR) signaling pathway in the presence of an antagonist - cell viability counter screen (AID 1259379). Also: nearly all actives have a fitted effect of over 25% in size. Also: potency is read from the fitted curve at half-maximal effect. The procedure, abridged: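 In MDA-kb2 cells (human breast carcinoma, MMTV-luciferase), compounds at 15 concentrations plus 3.0uM nilutamide; 16 hr, 37C, 0% CO2; CellTiter-Fluor fluorescence read for viability.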

The nature of assay [13]: qHTS assay to identify small molecule agonists of the estrogen receptor beta (ER-beta) signaling pathway - cell viability counter screen (AID 1259380). Also: nearly all actives have a fitted effect of over 30% in size. Also: potency is read from the fitted curve at half-maximal effect. In outline:
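Viability of ER-beta-UAS-bla HEK293T cells was determined by CellTiter-Glo luminescence following 16 hr treatment with test compounds at 37C.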

The target in assay [14] is Androgen receptor (Homo sapiens) (UniProt P10275). The assay can be described thus: qHTS assay to identify small molecule agonists of the androgen receptor (AR) signaling pathway in the presence of an antagonist (AID 1259381; calls by dose curve; also: % is scaled to controls: 0 for no effect and ±100 for the full control effect; nearly all actives have a fitted effect of over 15% in size). The procedure, abridged: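 Here, 15-concentration compound series were pin-transferred onto MDA-kb2 MMTV-luciferase cells already dosed with nilutamide (3.0uM final). After 16hr at 37C, ONE-Glo was added and luminescence read 30min later at room temperature.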

Assay [15] has as its target Estrogen receptor (Homo sapiens) (UniProt P03372). As to the kind of experiment: qHTS assay to identify small molecule agonists of the estrogen receptor alpha (ER-alpha) signaling pathway in the presence of an antagonist (AID 1259383; calls by dose curve; also: nearly all actives have a fitted effect of over 15% in size; also: potency is read from the fitted curve at half-maximal effect). In outline: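 In VM7Luc4E2 cells, 4,000 per well, compounds at 15 concentrations were co-incubated 22hr at 37C with 10.0nM final ICI-182,780. Luminescence from the stably transfected 4×ERE-luciferase reporter was recorded 30min after ONE-Glo addition.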

The nature of assay [16]: qHTS assay to identify small molecule agonists or antagonists of the thyroid stimulating hormone receptor (TSHR) signaling pathway - wild type cell line counter screen (AID 1259384; calls by dose curve; also: % is scaled to controls: 0 for no effect and ±100 for the full control effect). In outline:
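Wild-type Hek293 cells, 800/well, 18 h at 37C, then compound with Ro20-1724 for 30 min RT. cAMP by HTRF (cAMP-d2/anti-cAMP cryptate), 1 h RT, fluorescence read. 15 concentrations, triplicates.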

In assay [17] the target is Estrogen receptor beta (Homo sapiens) (UniProt Q92731). The assay can be described thus: qHTS assay to identify small molecule agonists of the estrogen receptor beta (ER-beta) signaling pathway (AID 1259377; active = well fitted activation curve with a large enough effect in the signal ratio in the repeat runs, not every such curve was filed as active; the % refers to the signal ratio; also: potency is read from the fitted curve at half-maximal effect). In outline: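 HEK293T ER-beta-UAS-bla; 2% charcoal-stripped FBS; cells pre-incubated 6 hr, compound 16 hr, 37C/5% CO2; LiveBLAzer B/G FRET substrate 2 h RT; fluorescence intensity read.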
Sequence of Estrogen receptor beta (Homo sapiens) (Q92731 whole entry, looked up): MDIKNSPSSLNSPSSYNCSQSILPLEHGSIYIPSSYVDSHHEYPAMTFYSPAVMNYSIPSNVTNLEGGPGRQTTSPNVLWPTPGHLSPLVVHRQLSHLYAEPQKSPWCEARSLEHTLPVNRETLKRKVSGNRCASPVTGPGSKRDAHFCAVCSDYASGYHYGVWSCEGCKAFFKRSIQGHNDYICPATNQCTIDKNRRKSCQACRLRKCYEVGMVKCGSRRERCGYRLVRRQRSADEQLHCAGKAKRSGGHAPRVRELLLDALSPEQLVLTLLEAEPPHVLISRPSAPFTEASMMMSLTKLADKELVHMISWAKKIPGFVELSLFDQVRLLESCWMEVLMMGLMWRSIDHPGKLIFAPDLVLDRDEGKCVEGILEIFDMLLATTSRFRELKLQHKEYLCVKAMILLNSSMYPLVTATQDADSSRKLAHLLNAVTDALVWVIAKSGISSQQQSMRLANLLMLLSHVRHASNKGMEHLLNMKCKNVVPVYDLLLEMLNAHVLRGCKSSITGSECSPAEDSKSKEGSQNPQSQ

Assay [18] is described as follows: qHTS assay to identify small molecule antagonists of the estrogen receptor beta (ER-beta) signaling pathway - cell viability counter screen (AID 1259382). Also: nearly all actives have a fitted effect of over 55% in size. Also: potency is read from the fitted curve at half-maximal effect. In outline: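 Tox21 10K library tested in qHTS format on ER-beta-bla HEK293T cells stimulated with 1nM E2; 16 hr treatment at 37C. Same-well CellTiter-Glo luminescence served as the cell viability measure.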

Assay [19] addresses Estrogen receptor beta (Homo sapiens) (UniProt Q92731). As to the kind of experiment: qHTS assay to identify small molecule antagonists of the estrogen receptor beta (ER-beta) signaling pathway (AID 1259378; active = well fitted inhibition curve with a large enough effect in the signal ratio in the repeat runs, not every such curve was filed as active; the % refers to the signal ratio; also: potency is read from the fitted curve at half-maximal effect). In outline:
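ER-beta-UAS-bla HEK293T cells in 2% charcoal-stripped FBS medium treated with compound plus 1nM final 17-beta-estradiol for 16 hr at 37C. Beta-lactamase reporter read by FRET substrate fluorescence after 2 hours at room temperature.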

The target of assay [20] is Thyrotropin receptor (Homo sapiens) (UniProt P16473). As to the kind of experiment: qHTS assay to identify small molecule antagonists of the thyroid stimulating hormone receptor (TSHR) signaling pathway (AID 1259385; calls by dose curve; also: potency is read from the fitted curve at half-maximal effect; nearly all actives have a fitted effect of over 20% in size). The procedure, abridged:
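TSHR-HEK293 cells (800/well) plated 18 h, then compounds with Ro20-1724 and TSH at 1.5 ng/mL final, 30 min at room temperature. cAMP quantified by HTRF (cAMP-d2/anti-cAMP-cryptate, 1 h); 15 concentrations in triplicate.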

Sequence of Thyrotropin receptor (Homo sapiens) (P16473 whole entry, looked up): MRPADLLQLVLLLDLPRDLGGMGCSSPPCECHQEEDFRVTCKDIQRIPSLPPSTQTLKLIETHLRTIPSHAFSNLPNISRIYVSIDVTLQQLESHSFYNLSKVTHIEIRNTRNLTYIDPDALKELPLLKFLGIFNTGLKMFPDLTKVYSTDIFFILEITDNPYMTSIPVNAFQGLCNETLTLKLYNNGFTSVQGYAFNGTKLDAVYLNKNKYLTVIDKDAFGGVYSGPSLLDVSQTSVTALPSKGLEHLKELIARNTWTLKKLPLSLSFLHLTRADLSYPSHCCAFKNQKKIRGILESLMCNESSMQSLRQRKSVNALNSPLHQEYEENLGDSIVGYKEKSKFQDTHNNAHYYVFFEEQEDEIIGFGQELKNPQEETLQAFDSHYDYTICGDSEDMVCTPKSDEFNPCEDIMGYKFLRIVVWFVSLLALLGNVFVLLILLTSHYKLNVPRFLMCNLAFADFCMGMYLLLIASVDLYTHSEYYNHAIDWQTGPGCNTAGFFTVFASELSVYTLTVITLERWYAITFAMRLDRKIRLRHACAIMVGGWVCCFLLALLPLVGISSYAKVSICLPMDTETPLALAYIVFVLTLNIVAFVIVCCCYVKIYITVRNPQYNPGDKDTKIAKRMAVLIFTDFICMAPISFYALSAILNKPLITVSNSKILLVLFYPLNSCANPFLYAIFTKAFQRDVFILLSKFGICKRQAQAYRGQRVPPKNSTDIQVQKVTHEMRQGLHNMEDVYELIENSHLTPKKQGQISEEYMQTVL

With `CC(C)=CCOc1ccc(/C=C/C(=O)c2ccc(OCC=C(C)C)cc2OCC(=O)O)cc1`, the Potency entry in assay [1], in [2], in assay [3], in [4], in assay [5] and in assay [6] was “inactive” each time. Moreover, the Potency entry in assay [7], in assay [8], in assay [9], in assay [10], in assay [11] and in [12] was “inactive” in each case. For the same compound, the Potency entry in assay [14] and in [15] was “inactive” in each case. For the same compound, the Potency in assay [13] is 5.96 µM (active). Further, in assay [16], the outcome was inactive.

Take `CCCCCCOC(=O)c1ccc(O)cc1`: the Potency entry in assay [1], in assay [2], in [3], in assay [4], in assay [7] and in assay [17] was “inactive” each time. The Potency entry in assay [12], in [14] and in [18] was “inactive” throughout. Further, the Potency in assay [6] was 24.4 µM (active) and 27.3 µM (active); in [13], 48.6 µM (active); in assay [15] it was 27.3 µM (active). In addition, the result in [16] was inactive.

Take `CC(C)C(C)(C)C(C)(C)C(C)(C)S`: the Potency result in assay [1], in [2], in [3], in [4], in assay [5] and in assay [6] was “inactive” each time. The Potency result in [7], in [8], in assay [9], in assay [10], in assay [17] and in assay [19] was “inactive” throughout. The Potency entry in assay [12], in assay [13], in assay [14], in assay [18] and in [15] was “inactive” in each case. For the same compound, the outcome in assay [16] was inactive.

`CN(C)C(=O)C1(N2CCCCC2)CCN(CC[C@@]2(c3ccc(Cl)c(Cl)c3)CN(C(=O)c3ccccc3)CCO2)CC1`: the Potency was 64.1 µM (active) in assay [1]; 50.9 µM (active) in [2]; 28.6 µM (active) in assay [3]; 57.1 µM (active) in assay [4]; 16.1 µM (active) in [8]; 50.9 µM (active) in assay [9]. The Potency in assay [11] was 18.1 µM (active); in assay [19], 16.1 µM (active); in assay [12], 57.1 µM (active); in assay [13], 36 µM (active); in assay [18] it was 28.6 µM (active); in assay [20] it was 64.1 µM (active). Besides, the Potency result in assay [6], in assay [7], in assay [10], in assay [17], in assay [14] and in assay [15] was “inactive” in each case. Besides, the compound was called inactive in assay [16].

In the case of `C[n+]1cc2c3c(ccc2c2ccc4cc5c(cc4c21)OCO5)OCO3`, the Potency is 13 µM (active) in [1]; 10.3 µM (active) in assay [2]; 7.3 µM (active) in assay [3]; 1.64 µM (active) in assay [8]; 2.91 µM (active) in [9]; 11.6 µM (active) in assay [12]. The Potency in assay [13] was 2.59 µM (active); in assay [18], 3.66 µM (active). In addition, the activity change, negative = inhibition in [4] is -84.3% [at 19 µM] (inactive); in assay [6] it was -20.3% [at 19 µM] (inactive). The Potency result in assay [5] is “inactive”. Also, the activity change, negative = cytotoxicity in assay [7] was 25% [at 19 µM] (inactive). Moreover, the activity change in assay [10] was -5.86% [at 18.9 µM, stronger effect = higher value] (inactive). The activation in assay [14] was -10.3% [at 19 µM] (inactive). Moreover, the cAMP activity change in assay [16] was 4.72% [at 18.9 µM] (inactive).

In the case of `CC[C@H](c1ccc(O)cc1)[C@@H](CC)c1ccc(O)cc1`, the Potency entry in [1], in assay [2], in [5], in assay [6], in assay [7] and in [10] was “inactive” in each case. Also, the Potency result in assay [12], in assay [14] and in [18] was “inactive” throughout. Also, the Potency in assay [3] is 15.4 µM (active) and 26.6 µM (active); in assay [4], 48.6 µM (active); in assay [8], 54.5 µM (active) and inactive; in assay [9], 48.6 µM (active) and inactive; in [11], 7.7 µM (active); in [17], 0.0011 µM (active). In addition, the Potency is 48.6 µM (active) and inactive in assay [13]; 4.3 nM (active) and 8.4 nM (active) in assay [15].
